Measured values: PubChem BioAssay (NCATS)
Records with an inconclusive call do not appear. Calls of active or inactive are those of the source. Unless noted, the call rests on the fitted dose curve.

Assays:
[1] = Primary qHTS to identify inhibitors of SARS-CoV-2 cell entry (AID 1645846); conditions: SARS-CoV-2 pseudovirus cell entry assay, luminescence; activity change, negative = inhibition: at 57.1 µM (top of the series) unless noted; further: nearly all actives have a fitted effect of over 45% in size; further: potency means the concentration at half of the fitted maximal effect
Summary of the method: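 HEK293-ACE2 (Expi293F, stable hACE2), 1500 cells/well, o/n 37C; cpd 23 nL pin, 1 h; MLV-PP w/ SARS-CoV-2-S (Wuhan-Hu-1, Δ19 C-term); 48 h 37C; Bright-Glo luminescence; normalized vs S-PP and bald PP.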

[2] = VSVG counterscreen qHTS to identify inhibitors of SARS-CoV-2 cell entry (AID 1645847); further: potency means the concentration at half of the fitted maximal effect; nearly all actives have a fitted effect of over 65% in size
Summary of the method: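 Expi293F/hACE2 cells, overnight plating; cpd 1 h, 37C/5% CO2; + VSV-G PP (MLV pseudotyping), 48 h; supernatant removed, Bright-Glo luciferase read. Norm: VSV-G PP and bald PP wells.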

[3] = target: N-terminal Xaa-Pro-Lys N-methyltransferase 1 (Homo sapiens) (UniProt Q9BV86); experiment: Confirmatory qHTS for Inhibitors of N-terminal methyltransferase 1 (NTMT1): MTaseGlo Assay (AID 1645874; active means well fitted curve in the direction sought with a large enough effect; an effect the other way counts as inactive or inconclusive;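 further: luminescence from SAH made as NTMT1 methylates SPKRIA peptide using SAM; 0% = DMSO control and -100% = no-enzyme control; nearly all actives have a fitted effect of over 65% in size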)
Sequence of N-terminal Xaa-Pro-Lys N-methyltransferase 1 (Homo sapiens) (Q9BV86 whole entry, looked up): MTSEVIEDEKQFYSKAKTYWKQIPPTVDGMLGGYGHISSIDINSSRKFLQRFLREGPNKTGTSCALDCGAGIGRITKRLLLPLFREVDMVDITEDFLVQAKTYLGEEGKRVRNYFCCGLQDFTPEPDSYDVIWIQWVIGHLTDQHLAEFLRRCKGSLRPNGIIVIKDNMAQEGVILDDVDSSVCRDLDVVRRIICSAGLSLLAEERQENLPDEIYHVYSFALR
Summary of the method: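 MTase-Glo luminescence measured SAH formed by 125 nM NTMT1 from 100 uM SAM and 1 uM SPKRIA peptide over 30 min at room temperature, following 15 min compound preincubation. Percent inhibition against no-enzyme and DMSO controls gave 4-parameter Hill fits.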

[4] = target: Glutathione peroxidase 1 (Homo sapiens) (UniProt P07203); experiment: Primary qHTS Assay for Inhibitors of Recombinant Selenoprotein Glutathione Peroxidase 1 (GPX1) (AID 1845191; active means well fitted curve in the direction sought with a large enough effect; an effect the other way counts as inactive or inconclusive; further: nearly all actives have a fitted effect of over 65% in size)
Sequence of Glutathione peroxidase 1 (Homo sapiens) (P07203 whole entry, looked up): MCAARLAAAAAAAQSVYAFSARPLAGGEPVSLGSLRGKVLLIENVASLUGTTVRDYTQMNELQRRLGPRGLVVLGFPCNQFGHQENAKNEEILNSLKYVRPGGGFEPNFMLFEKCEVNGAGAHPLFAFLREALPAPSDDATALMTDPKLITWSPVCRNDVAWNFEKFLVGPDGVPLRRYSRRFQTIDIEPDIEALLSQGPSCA
Summary of the method: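 NADPH consumption tracked by fluorescence at 340/450 nm between t=0 and t=15 min, room temperature. Final mix: 10 nM GPX1, 100 nM glutathione reductase, 1 mM GSH, 0.5 mM NADPH, 0.5 mM cumene hydroperoxide, 0.01% BSA; 30 min compound–enzyme preincubation.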

**Q.** For `Cc1ccc(S(=O)(=O)Nc2cc(C(F)(F)F)ccc2C(=O)Nc2nc(-c3ccccc3)cs2)cc1`, which Potency [1] is on record?
**A.** 8.91 µM (active)

**Q.** Which results are given for `c1cc(Nc2cc(C3CC3)[nH]n2)nc(Nc2ccc3nc[nH]c3c2)n1`?
**A.** activity change, negative = inhibition [1]: -94.9%; Potency [2]: 0.242 µM (active)

**Q.** With `CC1(N)CCN(c2cccnc2NC(=O)c2nc(-c3ncccc3C(F)(F)F)cnc2N)CC1` as the molecule, how does the Potency [1] read?
**A.** 14.1 µM (active)

**Q.** Which activity change, negative = inhibition [1] does the source give for `CC(C)(C)c1[nH]cnc1/C=c1\[nH]c(=O)/c(=C/c2ccccc2)[nH]c1=O` here?
**A.** -98.3%

**Q.** Which activity change, negative = inhibition [1] does the source give for `Nc1nccc2c1ncn2[C@@H]1C=C(CO)[C@@H](O)[C@H]1O` here?
**A.** -51.3%

**Q.** With `NS(=O)(=O)c1ccc(S(=O)(=O)Nc2cccc3c(Cl)c[nH]c23)cc1` as the molecule, how does the activity change, negative = inhibition [1] read?
**A.** -3.77%

**Q.** With `CN(C)CCN1C(=O)c2cccc3cc(NC(N)=O)cc(c23)C1=O` as the molecule, how does the Potency [1] read?
**A.** 7.08 µM (active)

**Q.** And the Potency [2]?
**A.** 12.1 µM (active)

**Q.** For `O=C(/C=C/c1ccc2ccc(C(F)(F)F)cc2n1)c1ccncc1`, which activity change, negative = inhibition [1] is on record?
**A.** -5.32%

**Q.** With `COc1ccc2c(c1)CC[C@@H]1[C@@H]2CC[C@]2(C)[C@@H](NCCCCCCN3C(=O)C=CC3=O)CC[C@@H]12` as the molecule, how does the Potency [1] read?
**A.** inactive

**Q.** Which activity change, negative = inhibition [1] does the source give for `Cc1c(NC(=O)c2cc(C(N)=O)nc3cc(F)ccc23)c(C(F)(F)F)nn1Cc1ccc(C#N)cc1` here?
**A.** -65.9%

**Q.** With `Nc1nc2c(c(=O)[nH]1)N1CN(c3ccc(C(=O)N[C@@H](CCC(=O)O)C(=O)O)cc3)CC1CN2` (some centres not stated) as the molecule, how does the activity change, negative = inhibition [1] read?
**A.** -83.8%

**Q.** And the Potency [2]?
**A.** 3.41 µM (active)

**Q.** Which activity change, negative = inhibition [1] does the source give for `COc1ccc([C@@H](O)[C@@H](C)Oc2ccc([C@H]3O[C@H](c4ccc(O[C@H](C)[C@H](O)c5ccc(OC)c(OC)c5)c(OC)c4)[C@H](C)[C@H]3C)cc2OC)cc1OC` here?
**A.** -95.6%

**Q.** With `CCOc1ccc(CN(CCc2ccc3c(c2)OCO3)Cc2cccc(Br)c2)cc1` as the molecule, how does the outcome [3] read?
**A.** inactive

**Q.** Which Potency [4] does the source give for `c1cc2c(cc1C1OC[C@@H]3C(c4ccc5c(c4)OCO5)OC[C@H]13)OCO2` (some centres not stated) here?
**A.** inactive
